This passage reports outcome and AC50 results from PubChem BioAssay (EPA / NIEHS).

Inconclusive results are not listed. Activity calls are given as the source filed them. The calls were made as follows: active = hit-call score of the fitted dose curve at least 0.9, where 1 is the maximum; inconclusive = response in the unintended direction; inactive = score below 0.9.

Estrogen receptor (Homo sapiens), sequence (P03372 whole entry, looked up, the tested form may be a part): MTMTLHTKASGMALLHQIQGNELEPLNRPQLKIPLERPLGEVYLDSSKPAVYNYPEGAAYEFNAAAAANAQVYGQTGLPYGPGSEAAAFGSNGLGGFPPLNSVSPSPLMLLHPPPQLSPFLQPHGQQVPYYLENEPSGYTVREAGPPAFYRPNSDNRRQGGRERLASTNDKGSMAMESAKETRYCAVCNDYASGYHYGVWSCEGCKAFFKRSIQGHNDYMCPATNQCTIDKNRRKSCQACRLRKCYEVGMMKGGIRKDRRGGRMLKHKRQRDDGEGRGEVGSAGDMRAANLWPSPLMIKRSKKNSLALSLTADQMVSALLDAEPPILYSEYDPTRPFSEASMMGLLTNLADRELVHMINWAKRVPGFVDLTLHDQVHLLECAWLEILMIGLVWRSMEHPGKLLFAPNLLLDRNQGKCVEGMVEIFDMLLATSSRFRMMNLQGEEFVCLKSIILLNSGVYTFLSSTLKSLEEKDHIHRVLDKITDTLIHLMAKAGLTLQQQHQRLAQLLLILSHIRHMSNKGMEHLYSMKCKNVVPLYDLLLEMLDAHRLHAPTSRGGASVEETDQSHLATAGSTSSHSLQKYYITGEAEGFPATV

The assay deals with Estrogen receptor (Homo sapiens) (UniProt P03372). In words: OT_ER_ERaERa_0480: Odyssey Thera (OT) 8-hour HEK293T Protein-Complementation Assay for Estrogen Receptor-alpha/-alpha Homodimer (AID 2283351).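 Also: rise in fluorescence from reassembled reporter fragments on ERα LBD homodimer in nucleus or whole cell.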 As for the experimental part:
OT_ER_ERaERa_0480 is a cell-based assay that uses HEK293T, a human kidney cell line, with measurements taken at 8 hours after chemical dosing in a 384-well plate.OT_ER_ERaERa_0480 is one of one assay component(s) measured or calculated from the OT_ER_ERaERa_0480 assay. It is designed to make measurements of protein fragment complementation, a form of binding reporter, as detected with fluorescence intensity signals by Protein-fragment Complementation technology.Data from the assay component OT_ER_ERaERa_0480 was analyzed into 1 assay endpoint. This assay endpoint, OT_ER_ERaERa_0480, was analyzed in the positive analysis fitting direction relative to DMSO as the negative control and baseline of activity. Using a type of binding reporter, measures of receptor for gain-of-signal activity can be used to understand the binding at the pathway-level as they relate to the gene ESR1. Furthermore, this assay endpoint can be referred to as a primary readout, because the performed assay has only produced 1 assay endpoint. To generalize the intended target to other relatable targets, this assay endpoint is annotated to the nuclear receptor intended target family, where the subfamily is steroidal.
Protein-fragment complementation assay, or PCA, is a method for the identification and quantification of protein-protein interactions. In the PCA, the proteins of interest ("bait" and "prey") are each covalently linked to fragments of a third protein (e.g. DHFR, which acts as a "reporter"). Interaction between the bait and the prey proteins brings the fragments of the reporter protein in close proximity to allow them to form a functional reporter protein whose activity can be measured. The OT ER alpha / ER alpha assay is a homodimer PCA of the ligand binding domain (amino acids 310-547) of human ER alpha stably expressed in HEK293T cells. […] Fluorescent signal in the basal state of the assay is very low and is primarily punctuate and cytoplasmic. Modulation of this assay is quantified as an increase in mean fluorescence intensity in the nucleus (for agonists) or in the nucleus and cytoplasm (antagonists) relative to vehicle controls, and can be quantified on a high content imaging device or a laser scanning cytometer. The latter instrument is favored for this assay because of the rapid mode of data acquisition, the ability to acquire data from the entire cell population in a well (as opposed to a fraction of the well on the high content devices) and the larger dynamic range typically achieved with this instrument. To assess sensitivity of the ER alpha/ER alpha LBD assay to ligand, cells were treated with the ER agonist 17 beta-estradiol (E2) in 10-point concentration- response format for 8 hours and monitored response on a laser scanning plate cytometer (Acumen eX3; TTP Lab Tech).
Regarding `CCCCCCC(C)OC(=O)CCCCC(=O)OC(C)CCCCCC` (stereo not drawn), the compound was called inactive.

As for `O=S(=O)(O)c1ccc2ccccc2c1`, the outcome was inactive.

In the case of `COC(=O)C1CCC(C(=O)OC)CC1` (stereo not drawn), the outcome was inactive.

Regarding `Cc1cc(C)cc(O)c1`, the result was inactive.

For the compound `C(=C(c1ccccc1)c1ccccc1)c1ccccc1`, the AC50 – broadly, the concentration giving half of the maximal activity seen – is 5.6 µM (active).

Turning to `O=C(OCCOCCOCCOC(=O)c1ccccc1)c1ccccc1`, the call was inactive.

Turning to `C#C[C@]1(O)CC[C@H]2[C@@H]3CCc4cc(OC)ccc4[C@H]3CC[C@@]21C`, the AC50 is 9.95 µM (active).

Take `C1COCCN1`: the call was inactive.

Consider `Cc1ccc(S(=O)(=O)NCl)cc1`, for which the compound was called inactive.

Consider `CCN(Cc1cccc(S(=O)(=O)O)c1)c1ccc(C(=C2C=CC(=[N+](CC)Cc3cccc(S(=O)(=O)O)c3)C=C2)c2ccc(O)cc2S(=O)(=O)[O-])cc1`, for which the call was inactive.

Regarding `CCCCC(CC)COP(=O)(O)OCC(CC)CCCC` (stereo not drawn), the call was inactive.

On to `[Co]`, for which the call was inactive.

In the case of `CC(CCl)OP(=O)(OC(C)CCl)OC(C)CCl` (stereo not drawn), the compound was called inactive.

For `CCCCOc1ccc(N)cc1`, the result was inactive.

As for `CN(C)Cc1ccccc1O`, the result was inactive.

As for `OC[C@@H](O)[C@@H](O)[C@H](O)[C@@H](O)CO`, the compound was called inactive.

For the compound `CCCCCCOC(=O)c1ccccc1O`, the call was inactive.

For `CC(Cc1ccc(O)c(O)c1)C(C)Cc1ccc(O)c(O)c1` (stereo not drawn), the AC50 is 11.9 µM (active).

As to `c1ccc(B(c2ccccc2)c2ccccc2)cc1`, the AC50 was 55.7 µM (active).

For `CNC(=S)NC`, the call was inactive.

With `CCCCCCOC(=O)c1ccccc1`, the compound was called inactive.

With `CC(C)OC(=O)c1ccccc1C(=O)OC(C)C`, the AC50 was 62.8 µM (active).

For `CC/C=C\CCOC(C)=O`, the outcome was inactive.
